Results from PubChem BioAssay (NCATS).
Inconclusive results are not listed. Entries that show only a call come without a potency. Calls of active or inactive are those of the source. The call rests on the fitted dose curve; in most records, active means well fitted inhibition curve with a large enough effect; inconclusive means small, poorly fitted or top-dose-only effect; inactive means flat fitted curve, though single readings scatter.

test system: MCC-26; assay: qHTS assay to identify novel small-molecules to repurpose for Merkel cell carcinoma treatment (AID 1296009); conditions: MCC and control cell lines, CellTiter-Glo viability, 72 h; series mostly up to 46 µM; further: nearly all actives have a fitted effect of over 60% in size
Description: MCC is a rare and aggressive neuroendocrine skin cancer with limited treatment options. Approximately 80% of MCCs have the Merkel cell polyomavirus (MCPyV) DNA integrated into the host genome (virus-positive: VP-MCC) and viral oncogenes drive oncogenesis. The remaining MCCs are virus-negative (VN-MCC) and are caused by UV mutagenesis. To identify novel treatments for VP-MCC and/or VN-MCC we screened three VP-MCC cell lines (WAGA, MKL-1, MKL-2), three VN-MCC cell lines (MCC-13, MCC-26, UISO), and four immortalized, non-transformed control cell lines (HaCaT, HEK293T, CRL7250, NIH-3T3) against ~2,400 compounds in the NCGC Pharmaceutical Collection (NPC) and ~1,900 compounds in the Mechanism Interrogation PlatE (MiPE). Using cell viability as a readout (CellTiter-Glo assay) we found both overlapping and distinct drugs that can be repurposed for the treatment of VP-MCC and VN-MCC.
A high-throughput screen was conducted in 1536-well white flat bottom plates (Corning) on a Kalypsys robotic system. Cell lines WAGA, MKL-1, MKL-2, MCC-13, MCC-26, UISO, HaCaT, HEK293T, CRL7250, and NIH-3T3 were screened against 2 small molecule annotated drug libraries NPC and MIPE in dose response (8 and 11 pt. respectively) measuring cell viability after 72 hours of incubation. […] A 1,536 pintool (Kalypsys) was used to transfer 23 nL of compound in DMSO to the 1,536-well assay plates. After 72 hr incubation at 37 degree celsius, 2.5 uL of CellTiter-Glo (Promega) was dispensed into each well using a BiorapTR. Plates were incubated at room temperature for 10 min, transferred to a ViewLux (PerkinElmer) and the luminescence was recorded using an exposure time of 2 seconds. Relative luminescence units (RLUs) were normalized to in-plate controls (no cells as a positive (cytotoxicity) control, DMSO as negative control) and the normalized data was processed using NCATS in-house software.
Potency means the concentration at half of the fitted maximal effect.

SMILES	Potency	activity change, negative = cytotoxicity
COC(=O)C[C@](O)(CCCC(C)(C)O)C(=O)O[C@@H]1C(OC)=C[C@]23CCCN2CCc2cc4c(cc2[C@H]13)OCO4	inactive	–
CC1(O)CC(c2nc(-c3ccc4ccc(-c5ccccc5)nc4c3)c3c(N)nccn23)C1 (stereo not given)	inactive	–
Cc1ccc(S(=O)(=O)Nc2cc(Cl)ccc2C(=O)Nc2nc(-c3ccccc3)cs2)cc1	inactive	–
CC[C@@]1(O)C(=O)OCc2c1cc1n(c2=O)Cc2cc3cc(O)ccc3nc2-1	0.132 µM (active)	–
Cc1c(CN2CCN(S(C)(=O)=O)CC2)sc2c(N3CCOCC3)nc(-c3cnc(N)nc3)nc12	0.833 µM (active)	–
O=C(O)CCCc1c[nH]c2ccccc12	inactive	–
O=C(O)c1ccc2c(c1)nc(Nc1cccc(Cl)c1)c1ccncc12	inactive	–
CNC(=O)c1ccc(-c2cnc3ncc(Cc4ccc5ncccc5c4)n3n2)cc1F	inactive	–
C=C1C(=CC=C2CCC[C@]3(C)[C@@H]([C@H](C)C=C[C@H](C)C(C)C)CC[C@@H]23)C[C@@H](O)C[C@@H]1O	14.8 µM (active)	–
CC=CC1=C(C(=O)O)N2C(=O)[C@H](NC(=O)[C@H](N)c3ccc(O)cc3)[C@@H]2SC1	inactive	–
CN(C1CCc2c(c3ccccc3n2CC(=O)O)C1)S(=O)(=O)c1ccc(F)cc1 (stereo not given)	inactive	–
CC(C)c1cnn2c(NCc3ccccc3)cc(N[C@@H](CO)[C@H](O)CO)nc12	0.743 µM (active)	–
CCCn1c(=O)c2[nH]c(-c3cnn(Cc4cccc(C(F)(F)F)c4)c3)nc2n(CC)c1=O	inactive	–
Cc1ccc(CN2CCNCC2)cc1NC(=O)CNc1ccc(F)c(F)c1	inactive	–
COc1cccc(-c2ccc(NC(=O)C3=C(C(=O)O)CCC3)c(F)c2)c1	inactive	–
O=C(C=Cc1c(C(=O)O)[nH]c2cc(Cl)cc(Cl)c12)Nc1ccccc1	inactive	–
COc1cc2c(Oc3ccc(-c4cnc(Nc5ccc(F)cc5)n(C)c4=O)cc3F)ccnc2cc1OCCCN1CCOCC1	7.43 µM (active)	–
CCCCc1nc2cc(C=CC(=O)NO)ccc2n1CCN(CC)CC	8.33 µM (active)	–
COc1ccc(CC2SC(=O)NC2=O)cc1C(=O)NCc1ccc(C(F)(F)F)cc1 (stereo not given)	inactive	–
C1Cc2[nH]nc(-c3nn[nH]n3)c2C1	inactive	–

SMILES	Potency	activity change, negative = cytotoxicity
Cc1c(Cn2c(C)nc3c(C(=O)O)cc(N4CCOCC4)cc32)cccc1C(F)(F)F	inactive	–
COc1cccc2nc(-c3cccs3)nc(NN3C(=O)C=C(C)C3=O)c12	inactive	–
COc1cc(OC2CCN(C)CC2)ccc1Nc1ncc2c(n1)n(C1CCCC1)c(=O)n2C	inactive	–
O=c1[nH]nc(Sc2ncc([N+](=O)[O-])s2)n1-c1ccc2c(c1)OCCO2	10.5 µM (active)	–
CC1(C)CCC(c2ccc(Cl)cc2)=C(CN2CCN(c3ccc(C(=O)NS(=O)(=O)c4ccc(N[C@H](CCN5CCOCC5)CSc5ccccc5)c(S(=O)(=O)C(F)(F)F)c4)cc3)CC2)C1	inactive	–
Cc1nc2ccc(CN(C)c3ccc(C(=O)N[C@@H](CCC(=O)O)C(=O)O)s3)cc2c(=O)[nH]1	inactive	–
COc1cc(C(C)C)c2c(c1)S(=O)(=O)N(COc1cc(=O)n3cccc(OCCN4CCCCC4)c3n1)C2=O	inactive	–
CC(C)c1ccc(Cn2ccc3c4c(N)nc(NC5CC5)nc4ccc32)cc1	16.6 µM (active)	–
CC(C)CC(=O)Nc1n[nH]c2c1CN(C(=O)C1CCN(C)CC1)C2(C)C	18.7 µM (active)	–
C[C@@]12O[C@@H](C[C@]1(O)CO)n1c3ccccc3c3c4c(c5c6ccccc6n2c5c31)CNC4=O	18.7 µM (active)	–
CCOC(=O)C1=C(C)NC2=C(C(=O)CC(C)(C)C2)C1c1ccc(-c2ccccc2)cc1 (stereo not given)	inactive	–
CCc1cc2c(cc1N1CCC(N3CCOCC3)CC1)C(C)(C)c1[nH]c3cc(C#N)ccc3c1C2=O	inactive	–
CC(=O)c1c(C)c2cnc(Nc3ccc(N4CCNCC4)cn3)nc2n(C2CCCC2)c1=O	inactive	–
Cc1ccc(NC(=O)C2(c3ccc4c(c3)OC(F)(F)O4)CC2)nc1-c1cccc(C(=O)O)c1	0.833 µM (active)	–
CCS(=O)(=O)c1cccc(-c2cc(C(=O)NC3CCN(C)CC3)c(C)c3[nH]c4ncc(C)cc4c23)c1	4.69 µM (active)	–
COc1ccc(CC2c3cc(OC)c(OC)cc3CC[N+]2(C)CCC(=O)OCCCCCOC(=O)CC[N+]2(C)CCc3cc(OC)c(OC)cc3C2Cc2ccc(OC)c(OC)c2)cc1OC (stereo not given)	–	2.59% [at 9.22 µM] (inactive)
C=CC(=O)Nc1cc2c(Nc3ccc(F)c(Cl)c3)ncnc2cc1C#CC(C)(C)N1CCN(C)CC1	10.5 µM (active)	–
O=C(O)C1(Cc2cccc(Nc3nccs3)n2)CCC(Oc2cccc(Cl)c2F)CC1 (stereo not given)	inactive	–
CC=C1NC(=O)[C@H]2CSSCCC=C[C@H](CC(=O)N[C@H](C(C)C)C(=O)N2)OC(=O)[C@H](C(C)C)NC1=O	0.0662 µM (active)	–
COc1ccc(C=Cc2cc(OC)c(OC)c(OC)c2)cc1O	inactive	–
